Reference: ChEMBL document CHEMBL3988442, “University of Dundee, Small-Polar-MMV Screening Library” (2021)
Among all 48,000 compounds or so, about 13,000 (27%) showed an effect of 50% or more. The list shows a part of the results.

What follows are molecules tested on Wolbachia pipientis (assay: Anti-Wolbachia Cell-Based Screen). Details: 5 µM.
Assay type: functional
Set-up: scale not given: in the data most compounds retested in dose-response had high values

Compound	Percent Effect
Cc1[nH]ccc1C(=O)N1C[C@H]2CC[C@@H]1CN(S(=O)(=O)N(C)C)C2	-3.55%
CCN(CC)S(=O)(=O)N1CCCC(c2ccc(C(=O)O)cc2)C1 (centres undefined)	-2.613%
Cc1ccc(CNCC2CCCn3ccnc32)s1 (centres undefined)	-4.636%
Cc1noc(C)c1CCC(=O)NC(C)c1nnc2n1CCCCC2 (centres undefined)	-4.207%
O=C(N1CCCC1)N1Cc2nccn2CC(Cn2ncccc2=O)C1 (centres undefined)	113.1%
COCC1COCCC12CCN(S(=O)(=O)c1ccccc1C)CC2 (centres undefined)	121.7%
Cc1ccc(C(=O)N2CCOC(c3nc(C(C)(C)C)n[nH]3)C2)c(=O)[nH]1 (centres undefined)	-10.02%
COC(=O)N1CCCC(C(=O)Nc2nc(C)c(SC)s2)C1 (centres undefined)	-4.415%
CCn1ccnc1CN1CCCC1Cn1cc(C)cn1 (centres undefined)	134.6%
Cc1ccc(C(=O)N2CCC(Oc3ccc(F)cc3F)CC2)c(=O)[nH]1	-17.81%
CC(C)c1nc(CN(C)C2CCN(CC(F)(F)F)C2)no1 (centres undefined)	0.6339%
OC(CN1CCCc2cc(OC(F)F)ccc21)Cn1cccn1 (centres undefined)	-16.69%
N#Cc1ccccc1C(=O)N1C[C@H](CO)C[C@H](CN2CCCC2)C1	4.936%
Cc1nc[nH]c1C(=O)N1CCCC2(CN(C)C(=O)O2)C1 (centres undefined)	-29.59%
Cc1ccccc1OC1CN(Cc2c(C)nc3ccccn23)C1	-115.8%
Cc1cccc(CN2C[C@@H]3CC[C@H](C2)N(Cc2c(C)noc2C)C3=O)n1	-29.28%
CN(Cc1ccsc1)C(=O)C1CCC(=O)N(Cc2ccccn2)C1 (centres undefined)	0.2635%
CS(=O)(=O)NCC(=O)NC(Cc1ccccc1)C1CCCC1 (centres undefined)	-11.78%
Fc1cccc2c1CCC2NCc1cnc(N2CCOCC2)nc1 (centres undefined)	3.105%
Cc1nc(C2CCCN2CC(=O)Nc2c(C)n[nH]c2C)no1 (centres undefined)	89.73%
CC(CCNC(=O)N1CCC1)N(C)C(=O)OC(C)(C)C (centres undefined)	-2.382%
Cc1nc(CN2CCCC(NCc3nc4ccccc4s3)C2)no1 (centres undefined)	116.1%

Compound	Percent Effect
CCOc1cc(Cl)c(CN2CCC3(CCCNC3=O)C2)cc1OC (centres undefined)	104.3%
CN(C)C(=O)N1C[C@@H]2COC[C@]2(c2nnc(C3CC3)o2)C1	1.303%
Cc1cnnn1Cc1nnn2c1CN(Cc1cccs1)CCC2.O=C(O)C(F)(F)F	-1.131%
Cc1nc(C)n(CC2CCCN(c3ncnc4ccccc34)C2)n1 (centres undefined)	143.5%
CS(=O)(=O)N1CCN(C(=O)CN2CCCc3c(F)cc(F)cc32)CC1	12.08%
N#CCCN(CC1CCOC1)Cn1ccc(-c2cccs2)n1 (centres undefined)	-0.2132%
CN(CC(=O)NS(=O)(=O)c1cccs1)Cc1ccccc1	-0.04031%
Cc1ccc(-c2ccc(C(=O)NCCC(=O)N(C)C)c(F)c2)cc1	-15.57%
COc1cc(CN(CCCN(C)C)Cc2ccccn2)cc2c1OCO2.O=C(O)CC(O)(CC(=O)O)C(=O)O	126.3%
CCC(CC)CN(C)Cc1nc(-c2ccccc2NS(C)(=O)=O)oc1C	-3.021%
CS(=O)(=O)NC[C@@H]1OC[C@H]2CN(C(=O)c3ccccc3)CC[C@H]21	-5.092%
COCCn1cncc1Cn1cccc(C(F)(F)F)c1=O	-5.803%
O=C(CCC1CCCC1)N1CCC(O)(C(F)(F)F)C1 (centres undefined)	-0.53%
Cc1ccc(C(=O)N2CCc3c(CNc4ncccn4)cncc3C2)o1.Cl	96.21%
CCN(C(=O)CN1CCC(c2cc3ccccc3[nH]2)CC1)C1CC1	-6.072%
COc1cccc(Cn2c(C3CCNCC3)cc3cccnc32)c1.Cl	140.1%
O=C(c1ccc[nH]1)N(Cc1ccc(O)cc1)CC1CC1	-7.123%
CCC(C)(CC(=O)O)NC(=O)Cc1ccccc1F (centres undefined)	-2.363%
Cc1nc(NC2CCCC2)cc(C2CCN2C(=O)c2cnn(C)c2)n1 (centres undefined)	99.12%
Cc1nn(C)c(C)c1CCC(=O)Nc1cccn(C)c1=O	0.3485%
CC(C)c1nc(CN(C)Cc2ncccc2C(=O)O)cs1	-6.183%
Cc1n[nH]c(C)c1NC(=O)CN1CCCC1c1noc(C(C)C)n1 (centres undefined)	106.9%

Compound	Percent Effect
COCC(=O)N1CCC2(CC1)CC(c1cnn(C)c1)C(=O)N2 (centres undefined)	4.267%
CC(C)Oc1cccc(C(=O)C2CCCN(C(=O)c3cncs3)C2)c1 (centres undefined)	11.61%
Cc1nnnn1-c1ccc(CC(=O)N2CCOCC(O)C2)cc1 (centres undefined)	-21.98%
Cc1cccc(N2CCN(S(=O)(=O)CCN)CC2)c1	-3.019%
N#Cc1cccc(CS(=O)(=O)NCCC(O)c2ccccc2)c1 (centres undefined)	7.655%
CCC(=O)N1CCN(c2cc(-n3cnc(C)c3C)nc(C)n2)CC1	-0.8212%
CC(C)=CCN1C[C@@H](C(=O)O)C[C@H](C(=O)Nc2ccc(C)nc2)C1	93.94%
COc1ccccc1S(=O)(=O)Nc1ccc2c(C(=O)O)c[nH]c2c1	-5.607%
O=C1NCCO[C@H]2CN(C(=O)Cc3cccs3)CC[C@@H]12	-57.9%
O=C(NCc1cccnc1-n1cccn1)C1CC(=O)N(CC2CC2)C1 (centres undefined)	-9.395%
N#Cc1cc(NC(=O)c2cscn2)ccc1N1CCC(O)CC1	-15.52%
NC(=O)CCN(CC(=O)NCc1ccccn1)c1ccc(F)cc1	119%
COc1ccc(CNCc2ccnc(N3CCOCC3)c2)c(OC)c1	-1.923%
CC[C@@H]1N(Cc2cc(OC)cc(OC)c2)CCC[C@]12CCC(=O)N2C	92.68%
Cc1ncsc1CNC(=O)N(Cc1ccccc1)CC(C)(C)O	-10.76%
O=C(c1ccccc1N1CCOCC1)N1CCCC(n2cccn2)C1 (centres undefined)	-2.451%
OC(COCc1ccccc1)CSc1nnc(C2CC2)n1C1CC1 (centres undefined)	6.526%
NS(=O)(=O)c1ccc(C(=O)N2CCCC2c2ccccc2)o1 (centres undefined)	114.9%
CS(=O)(=O)N1CCCCC1CCc1ccc(O)cc1 (centres undefined)	6.219%
Cc1ccc2c(c1)N(C(=O)C1CCCOC1)CCC2 (centres undefined)	0.6184%
